# Source: PubChem
# Compounds with a hit are over-represented: about 13% of the library has one in this group of screens.
# USP30 block: inhibitors of human USP30 deubiquitinase. Ubiquitin carboxyl-terminal hydrolase 30 (Homo sapiens), Q70CQ3. purified USP30, Ub-rhodamine cleavage fluorescence. inhibition, % at 25 µM. 5.3% of 47,000 active
# USP28 inh: inhibitors of human USP28 deubiquitinase; Ubiquitin carboxyl-terminal hydrolase 28 (Homo sapiens), Q96RU2; purified USP28, Ub-rhodamine cleavage fluorescence, 30 min; inhibition, % at 25 µM; 3% of 47,000 active
# USP8 block: inhibitors of human USP8 deubiquitinase | purified USP8, Ub-rhodamine cleavage fluorescence, 30 min | 4.2% of 47,000 active | inhibition, % at 20 µM | Ubiquitin carboxyl-terminal hydrolase 8 (Homo sapiens), P40818
# OTUD3 block: inhibitors of human OTUD3 deubiquitinase | 0.7% of 47,000 active | AID 1645858, 2021 | purified OTUD3, Ub-rhodamine fluorescence, 2 h | inhibition, % at 25 µM
# Target sequence (Q5T2D3 whole entry, looked up): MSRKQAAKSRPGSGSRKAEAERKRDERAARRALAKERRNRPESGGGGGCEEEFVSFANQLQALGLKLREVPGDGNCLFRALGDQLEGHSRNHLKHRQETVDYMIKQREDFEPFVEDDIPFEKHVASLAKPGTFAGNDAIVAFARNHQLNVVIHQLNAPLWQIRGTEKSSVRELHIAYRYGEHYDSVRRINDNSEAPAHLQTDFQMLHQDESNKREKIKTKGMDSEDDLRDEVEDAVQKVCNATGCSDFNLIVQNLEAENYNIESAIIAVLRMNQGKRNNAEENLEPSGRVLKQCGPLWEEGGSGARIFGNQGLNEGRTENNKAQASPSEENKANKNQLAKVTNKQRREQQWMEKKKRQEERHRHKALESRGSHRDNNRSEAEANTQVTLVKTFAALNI
# USP17 block: inhibitors of human USP17 deubiquitinase. Ubiquitin carboxyl-terminal hydrolase 17-like protein 5 (Homo sapiens), A8MUK1. purified USP17, Ub-rhodamine cleavage fluorescence, 3 h. inhibition, % at 50 µM. 6.5% of 47,000 active. AID 1645855, 2021
# * hit, by the source's call; i = inactive; x = not tested or not shown. Cut-off read from the data, not from the text of the source: active = inhibition above about 30%; inactive = the rest.
SMILES,USP30 block,USP28 inh,USP8 block,OTUD3 block,USP17 block
O=C1c2cnc3nc(SCc4ccccc4Cl)nn3c2CC2c3ccccc3CCN12 (configuration not stated),-33.1,-11.8,-13.1,-8.2,-9.2
COc1cc(OC)c2c(C)c(CC(=O)Nc3cccc(C(C)O)c3)c(=O)oc2c1 (configuration not stated),6.9,9.4,3.1,4.7,30.3*
COC1=C2CC(C)CC(OC)C(O)C(C)/C=C(\C)C(OC(N)=O)C(OC)/C=C\C=C(/C)C(=O)NC(=CC1=O)C2=O (configuration not stated),-32.8,-4.2,4.4,-7.9,-13.6
Cn1nc(-c2ccccc2)c(CO)c1Sc1ccccc1Cl,6.0,8.0,-1.9,-4.6,49.2*
c1cncc(CNc2ncnc3c2sc2nc(N4CCOCC4)c4c(c23)CCC4)c1,16.9,0.8,-3.7,-2.5,31.6*
O=C1CCCc2nc(-c3ccc(OCc4ccc(C(F)(F)F)cc4)cc3)ncc21,-29.4,-7.2,-0.7,-7.1,-6.5
COc1cccc(-c2nc(-c3ccccc3OCC(=O)Nc3ccccc3C)no2)c1,11.3,-14.4,-22.7,-0.1,22.9
COc1ccc(NC(=O)C2c3ccccc3C(=O)N(C3CCCC3)C2c2cccs2)cc1OC (configuration not stated),16.2,26.0,19.6,16.6,56.3*
COc1ccc(-c2n[nH]n3c2nc(=O)c2ccc(C(=O)NCc4ccco4)cc23)cc1,-115.9,8.0,14.0,10.3,18.8
O=C1CC(c2ccc(Cl)cc2)n2nc(NC(=O)C3CC3)nc2N1 (configuration not stated),8.8,-0.4,4.7,7.6,3.6
O=C(CSc1nc(-c2ccccc2)c2ccccc2n1)NCc1ccc2c(c1)OCO2,-261.7,-72.5,55.1*,-47.9,-5.3
Cc1noc(C2CN(C(=O)/C=C/c3ccc4c(c3)OCO4)C2)n1,32.6*,10.7,-17.2,9.0,5.2
CC(C)Cc1nc2sc3c(NC4CCCCC4)ncnc3c2c2c1CCC2,-8.5,-8.2,-4.2,-3.7,-8.1
CCCN1CCN(C(=O)c2[nH]nc3c2CCc2ccccc2-3)CC1,12.3,14.7,19.0,5.7,8.5
Cc1nn2c(S(=O)(=O)N(C)Cc3ccccc3)c(C)nc2s1,-57.3,8.3,6.6,6.5,1.2
O=C(NC1CCCCCC1)C(Cc1ccccc1)NS(=O)(=O)c1ccc2c(c1)OCCO2 (configuration not stated),1.6,4.7,-0.5,0.5,48.8*
CC(O)C1CCc2c3ccc(O)c4c3c(n21)C1=C(C4=O)[C@@H](C)O[C@H](CC(=O)O)C1 (some centres not stated),i,-188.5,-325.6,-146.2,-176.6
O=C(O)CCCCc1cc(O)cc(O)c1,-78.0,-20.3,-42.6,-11.7,-43.6
CC(C)CN1C[C@H]2CCN(c3ncccn3)CC[C@H]2S1(=O)=O,-39.4,-3.9,-2.6,-3.2,-24.3
CC(=O)Nc1ccc(S(=O)(=O)NCCn2c(C)cc3ccccc32)cc1,-162.2,-36.2,-62.1,-39.8,34.4*
CCCCCCCCCCCCCCCc1cc(O)cc(O)c1C(=O)O,55.5*,52.8*,24.9,36.3*,88.6*
CCOc1cc(C2c3c(oc4ccccc4c3=O)C(=O)N2c2nc3ccc(C)cc3s2)ccc1O (configuration not stated),34.7*,8.2,-0.8,0.7,22.5
CC(C)CC(NC(=O)c1ccc(Cl)cc1Cl)c1nc2ccccc2[nH]1 (configuration not stated),-45.0,3.5,88.6*,-2.5,69.1*
CC1(C)Cc2c(sc3nc(SCC(N)=O)nc(N)c23)CO1,1.6,-2.2,6.6,-3.6,5.3
O=C(OCc1ccc(F)cc1)c1ccc2ccccc2n1,2.5,78.3*,4.8,-8.1,1.2
SMILES,USP30 block,USP28 inh,USP8 block,OTUD3 block,USP17 block
COc1ccc(NS(=O)(=O)c2cccc(NC(=O)COc3ccc(C#N)cc3)c2)cc1,-12.6,-9.8,-14.0,-14.1,-9.0
CC(c1cc2ccccc2o1)N(C)c1ncnc2sccc12 (configuration not stated),-7.0,34.7*,18.5,11.1,24.9
Cc1c(C)n(-c2ccccc2)c2ncn(CC(=O)NCc3ccccc3F)c(=O)c12,22.0,13.7,33.7*,-0.3,6.7
O=C(NCCN1CCc2ccccc2C1)Nc1ccc(C(F)(F)F)cc1,-4.4,46.2*,6.5,-3.1,-5.1
COCCOC(=O)C1=C(C)Nc2nc3ccccc3n2C1c1cc(OC)c(OC)c(OC)c1 (configuration not stated),6.9,1.9,4.3,6.1,33.8*
Cc1ccc(NC(=O)c2cn(Cc3ccccc3)nc2-c2cccnc2)cc1,8.2,31.8*,4.4,-2.0,-3.8
COc1cc(C(=O)OCc2ccc(O[C@@H]3O[C@H](CO)[C@@H](O)[C@H](O)[C@H]3O)cc2)ccc1O,-5.3,-62.1,4.3,11.5,6.7
CO[C@H]1/C=C/[C@@](C)(O)/C=C/C(=O)O[C@H](C)[C@@H](C)CC/C=C/1C,39.5*,5.4,-2.6,4.4,-0.9
CCN(CC)c1ccc2nnc(CCC(=O)Nc3ccc(C)cn3)n2n1,18.7,18.7,14.1,4.4,8.8
O=C1CC(c2ccco2)Cc2nc(N3CCc4ccccc4C3)ncc21 (configuration not stated),x,x,3.2,-1.2,44.3*
Cc1ccccc1C(=O)Nc1ccc(Cc2ccc(NC(=O)c3ccccc3C)c(O)c2)cc1O,-158.0,15.0,42.6*,-10.8,55.4*
Cc1ccc(NC(=O)C2Nc3ccccc3S(=O)(=O)N2)cc1C (configuration not stated),x,x,0.2,1.6,66.4*
CC(C)C1Cc2c(sc3nc(SCC(=O)Nc4cccc5ccccc45)nc(N)c23)CO1 (configuration not stated),-44.3,-9.5,-3.8,0.5,51.6*
CC(C)(C)OC(=O)N[C@@H](Cc1ccccc1)C(=O)NCC1CCC(C(=O)O)CC1 (some centres not stated),7.2,2.5,7.1,9.7,7.5
O=C(CSc1nccn1-c1cccc(C(=O)Nc2ccccc2)c1)Nc1ccccc1F,15.4,12.0,51.3*,-8.8,18.0
Cc1cccc(Cl)c1NC(=O)Nc1ccc(NC(=O)c2ccccc2O)cc1,-101.5,-22.1,41.6*,-24.1,52.6*
O=C(NCc1cccnc1)c1c2c(NCC3CC3)ncnc2n2ccccc12,-107.5,-29.9,68.2*,-24.9,30.8*
Cc1cccc(NC(=O)Cn2cnc3c(c(C)c(C)n3-c3ccccc3)c2=O)c1,-0.4,6.5,0.2,-0.1,22.9
